# Measured values: publication PMC11006913
# Molecular target: ALX4 (Homo sapiens, UniProt Q9H161 200-286, Q225E)
# Test: PBM; 200 nM protein, PBS
# Conditions: dsDNA, one strand shown
# ALX4, sequence (Q9H161 200-286 Q225E): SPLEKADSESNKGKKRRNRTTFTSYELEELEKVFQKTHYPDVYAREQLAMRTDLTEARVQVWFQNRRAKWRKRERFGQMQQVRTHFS
row,Sequence,binding signal
1,CCGAAGGC,"8.35 upbm affinity estimate (log intensity, higher = more binding, comparable within an allelic series)"

# Molecular target: HOXA2 (Homo sapiens, UniProt O43364 129-215, R185T)
# Test: PBM; 200 nM protein, PBS
# Conditions: dsDNA, one strand shown
# HOXA2 (Homo sapiens, UniProt O43364 129-215, R185T), sequence (O43364 129-215 R185T): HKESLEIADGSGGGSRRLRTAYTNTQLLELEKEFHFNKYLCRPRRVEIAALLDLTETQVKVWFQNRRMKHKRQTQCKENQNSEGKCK
row,Sequence,binding signal
1,CAGGAAGG,"6.96 upbm affinity estimate (log intensity, higher = more binding, comparable within an allelic series)"
2,CAGGCTTC,"7.14 upbm affinity estimate (log intensity, higher = more binding, comparable within an allelic series)"
3,ATGAATGA,"9.4 upbm affinity estimate (log intensity, higher = more binding, comparable within an allelic series)"
4,GCCCCGAC,"7.21 upbm affinity estimate (log intensity, higher = more binding, comparable within an allelic series)"
5,CCCCCCAG,"6.72 upbm affinity estimate (log intensity, higher = more binding, comparable within an allelic series)"

# Molecular target: HOXA4 (Homo sapiens, UniProt Q00056 201-287, R217L)
# Sequence (Q00056 201-287 R217L): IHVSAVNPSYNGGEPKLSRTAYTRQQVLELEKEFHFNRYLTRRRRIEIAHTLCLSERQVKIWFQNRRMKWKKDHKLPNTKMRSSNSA
# Test: PBM; 200 nM protein, PBS
# Conditions: dsDNA, one strand shown
row,Sequence,binding signal
1,GCCAAGCC,"9.8 upbm affinity estimate (log intensity, higher = more binding, comparable within an allelic series)"
2,CCCTGGTC,"9.68 upbm affinity estimate (log intensity, higher = more binding, comparable within an allelic series)"
3,TAATTTGA,"11.4 upbm affinity estimate (log intensity, higher = more binding, comparable within an allelic series)"
4,AGCCACGG,"9.72 upbm affinity estimate (log intensity, higher = more binding, comparable within an allelic series)"
5,ACCTTCGC,"9.99 upbm affinity estimate (log intensity, higher = more binding, comparable within an allelic series)"
6,CCGGCAGG,"9.86 upbm affinity estimate (log intensity, higher = more binding, comparable within an allelic series)"
7,CCCCAGGC,"9.7 upbm affinity estimate (log intensity, higher = more binding, comparable within an allelic series)"
8,GCACCACC,"9.72 upbm affinity estimate (log intensity, higher = more binding, comparable within an allelic series)"
9,CCGGACGG,"9.81 upbm affinity estimate (log intensity, higher = more binding, comparable within an allelic series)"
10,CAGCCTCC,"9.73 upbm affinity estimate (log intensity, higher = more binding, comparable within an allelic series)"
11,CAGGAAGG,"9.68 upbm affinity estimate (log intensity, higher = more binding, comparable within an allelic series)"
12,CCCGAGGG,"9.62 upbm affinity estimate (log intensity, higher = more binding, comparable within an allelic series)"
13,CAGGCTTC,"9.71 upbm affinity estimate (log intensity, higher = more binding, comparable within an allelic series)"
14,CGCGCGCG,"9.88 upbm affinity estimate (log intensity, higher = more binding, comparable within an allelic series)"
15,ATGAATGA,"11.1 upbm affinity estimate (log intensity, higher = more binding, comparable within an allelic series)"
16,AGCCCGAG,"9.88 upbm affinity estimate (log intensity, higher = more binding, comparable within an allelic series)"
17,GCCCCGAC,"9.94 upbm affinity estimate (log intensity, higher = more binding, comparable within an allelic series)"

row,Sequence,binding signal
1,CCCTCTCG,"9.86 upbm affinity estimate (log intensity, higher = more binding, comparable within an allelic series)"
2,CCCCCTTC,"9.27 upbm affinity estimate (log intensity, higher = more binding, comparable within an allelic series)"
3,GCCTCCCA,"9.83 upbm affinity estimate (log intensity, higher = more binding, comparable within an allelic series)"
4,CCCGACGC,"9.86 upbm affinity estimate (log intensity, higher = more binding, comparable within an allelic series)"
5,GGGGGAAC,"9.7 upbm affinity estimate (log intensity, higher = more binding, comparable within an allelic series)"
6,GCCCGGAC,"9.75 upbm affinity estimate (log intensity, higher = more binding, comparable within an allelic series)"
7,GAGGTTGC,"9.7 upbm affinity estimate (log intensity, higher = more binding, comparable within an allelic series)"
8,GCGGACCC,"9.74 upbm affinity estimate (log intensity, higher = more binding, comparable within an allelic series)"
9,CCCCACGG,"9.68 upbm affinity estimate (log intensity, higher = more binding, comparable within an allelic series)"
10,CCCCCCAG,"9.39 upbm affinity estimate (log intensity, higher = more binding, comparable within an allelic series)"
11,CCCGAAGG,"9.81 upbm affinity estimate (log intensity, higher = more binding, comparable within an allelic series)"
12,GATCCCCC,"9.87 upbm affinity estimate (log intensity, higher = more binding, comparable within an allelic series)"
13,GCCGGCCC,"9.63 upbm affinity estimate (log intensity, higher = more binding, comparable within an allelic series)"
14,GACCCTCC,"9.94 upbm affinity estimate (log intensity, higher = more binding, comparable within an allelic series)"
15,CCGAGAGG,"9.77 upbm affinity estimate (log intensity, higher = more binding, comparable within an allelic series)"
16,CCGAAGGC,"9.88 upbm affinity estimate (log intensity, higher = more binding, comparable within an allelic series)"

# Molecular target: T1, SIX6 (Homo sapiens, UniProt O95475 114-200, T139Q)
# T1 sequence: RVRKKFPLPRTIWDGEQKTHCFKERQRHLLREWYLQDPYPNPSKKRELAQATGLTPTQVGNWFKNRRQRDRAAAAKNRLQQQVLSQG
# Test: PBM; 200 nM protein, PBS
# Conditions: dsDNA, one strand shown
row,Sequence,binding signal
1,GGATCACA,"11.2 upbm affinity estimate (log intensity, higher = more binding, comparable within an allelic series)"
2,AGTGATCC,"11.2 upbm affinity estimate (log intensity, higher = more binding, comparable within an allelic series)"
3,AGGGATCA,"11.1 upbm affinity estimate (log intensity, higher = more binding, comparable within an allelic series)"
4,CAGATATC,"11.1 upbm affinity estimate (log intensity, higher = more binding, comparable within an allelic series)"
5,GATCCCCC,"11.1 upbm affinity estimate (log intensity, higher = more binding, comparable within an allelic series)"

# Molecular target: HOXC9 (Homo sapiens, UniProt P31274 178-260)
# Sequence (P31274 178-260): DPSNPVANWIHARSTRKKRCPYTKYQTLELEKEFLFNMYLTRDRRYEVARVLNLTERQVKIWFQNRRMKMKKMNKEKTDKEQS
# Test: PBM; 200 nM protein, PBS
# Conditions: dsDNA, one strand shown
row,Sequence,binding signal
1,AGCCACGG,"9.71 upbm affinity estimate (log intensity, higher = more binding, comparable within an allelic series)"
2,CCGGACGG,"9.65 upbm affinity estimate (log intensity, higher = more binding, comparable within an allelic series)"
3,CCCGAGGG,"9.55 upbm affinity estimate (log intensity, higher = more binding, comparable within an allelic series)"
4,CAGGCTTC,"9.43 upbm affinity estimate (log intensity, higher = more binding, comparable within an allelic series)"
5,ATGAATGA,"11 upbm affinity estimate (log intensity, higher = more binding, comparable within an allelic series)"
6,AGCCCGAG,"9.62 upbm affinity estimate (log intensity, higher = more binding, comparable within an allelic series)"
7,GCCTCCCA,"9.69 upbm affinity estimate (log intensity, higher = more binding, comparable within an allelic series)"
8,CCCGACGC,"9.54 upbm affinity estimate (log intensity, higher = more binding, comparable within an allelic series)"
9,GACCCTCC,"9.69 upbm affinity estimate (log intensity, higher = more binding, comparable within an allelic series)"
10,CCGAGAGG,"9.42 upbm affinity estimate (log intensity, higher = more binding, comparable within an allelic series)"

# Molecular target: MSX2 (Homo sapiens, UniProt P35548 130-214, R199I)
# Sequence (P35548 130-214 R199I): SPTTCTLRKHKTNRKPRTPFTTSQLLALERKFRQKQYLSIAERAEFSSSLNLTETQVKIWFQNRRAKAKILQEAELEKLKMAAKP
# Test: PBM; 200 nM protein, PBS
# Conditions: dsDNA, one strand shown
row,Sequence,binding signal
1,TAATTTGA,"12.2 upbm affinity estimate (log intensity, higher = more binding, comparable within an allelic series)"
2,CGCGCGCG,"9.61 upbm affinity estimate (log intensity, higher = more binding, comparable within an allelic series)"
3,GCCCGGAC,"9.48 upbm affinity estimate (log intensity, higher = more binding, comparable within an allelic series)"
4,CCCCCCAG,"9.41 upbm affinity estimate (log intensity, higher = more binding, comparable within an allelic series)"

# Molecular target: ALX1 (Homo sapiens, UniProt Q15699 118-204, L144V)
# Sequence (Q15699 118-204 L144V): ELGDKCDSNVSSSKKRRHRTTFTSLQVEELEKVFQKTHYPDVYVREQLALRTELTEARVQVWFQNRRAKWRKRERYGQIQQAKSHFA
# Test: PBM; 200 nM protein, PBS
# Conditions: dsDNA, one strand shown
row,Sequence,binding signal
1,CCGGACGG,"6.5 upbm affinity estimate (log intensity, higher = more binding, comparable within an allelic series)"
2,CAGCCTCC,"6.61 upbm affinity estimate (log intensity, higher = more binding, comparable within an allelic series)"
3,CCGAGAGG,"6.38 upbm affinity estimate (log intensity, higher = more binding, comparable within an allelic series)"

# Molecular target: ALX3 (Homo sapiens, UniProt O95076 139-225, N203Q)
# Sequence (O95076 139-225 N203Q): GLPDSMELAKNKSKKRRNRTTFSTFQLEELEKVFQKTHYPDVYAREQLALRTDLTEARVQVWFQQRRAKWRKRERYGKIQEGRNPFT
# Test: PBM; 200 nM protein, PBS
# Conditions: dsDNA, one strand shown
row,Sequence,binding signal
1,AGCCACGG,"7.72 upbm affinity estimate (log intensity, higher = more binding, comparable within an allelic series)"
2,CCGGCAGG,"7.82 upbm affinity estimate (log intensity, higher = more binding, comparable within an allelic series)"
3,CCGGACGG,"7.77 upbm affinity estimate (log intensity, higher = more binding, comparable within an allelic series)"
4,CAGCCTCC,"7.63 upbm affinity estimate (log intensity, higher = more binding, comparable within an allelic series)"
5,CCCCCTTC,"7.42 upbm affinity estimate (log intensity, higher = more binding, comparable within an allelic series)"

# Molecular target: T2, PAX4 (Homo sapiens, UniProt O43316 9-242, R200Q)
# T2 sequence: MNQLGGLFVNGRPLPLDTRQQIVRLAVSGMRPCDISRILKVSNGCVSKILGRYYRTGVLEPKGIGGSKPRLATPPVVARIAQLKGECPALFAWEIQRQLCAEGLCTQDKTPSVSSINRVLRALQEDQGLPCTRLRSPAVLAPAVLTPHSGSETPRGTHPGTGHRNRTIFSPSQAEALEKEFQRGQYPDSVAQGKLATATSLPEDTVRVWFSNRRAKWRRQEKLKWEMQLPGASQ
# Test: PBM; 200 nM protein, PBS
# Conditions: dsDNA, one strand shown
row,Sequence,binding signal
1,CCCTGGTC,"9.25 upbm affinity estimate (log intensity, higher = more binding, comparable within an allelic series)"
2,TAATTTGA,"11.9 upbm affinity estimate (log intensity, higher = more binding, comparable within an allelic series)"
3,GCACCACC,"9.35 upbm affinity estimate (log intensity, higher = more binding, comparable within an allelic series)"

# Molecular target: HOXC9 (Homo sapiens, UniProt P31274 178-260, R193K)
# Sequence (P31274 178-260 R193K): as the sequence (P31274 178-260) above, with R16K counted along it
# Test: PBM; 200 nM protein, PBS
# Conditions: dsDNA, one strand shown
row,Sequence,binding signal
1,AGCCACGG,"9.61 upbm affinity estimate (log intensity, higher = more binding, comparable within an allelic series)"
2,CCGGACGG,"9.6 upbm affinity estimate (log intensity, higher = more binding, comparable within an allelic series)"
3,CCCGAGGG,"9.54 upbm affinity estimate (log intensity, higher = more binding, comparable within an allelic series)"
4,CAGGCTTC,"9.37 upbm affinity estimate (log intensity, higher = more binding, comparable within an allelic series)"
5,ATGAATGA,"11.2 upbm affinity estimate (log intensity, higher = more binding, comparable within an allelic series)"
6,AGCCCGAG,"9.59 upbm affinity estimate (log intensity, higher = more binding, comparable within an allelic series)"
7,GCCTCCCA,"9.59 upbm affinity estimate (log intensity, higher = more binding, comparable within an allelic series)"
8,CCCGACGC,"9.42 upbm affinity estimate (log intensity, higher = more binding, comparable within an allelic series)"
9,GACCCTCC,"9.67 upbm affinity estimate (log intensity, higher = more binding, comparable within an allelic series)"
10,CCGAGAGG,"9.45 upbm affinity estimate (log intensity, higher = more binding, comparable within an allelic series)"

# Molecular target: HOXA2 (Homo sapiens, UniProt O43364 129-215, R185K)
# Sequence (O43364 129-215 R185K): as the sequence (O43364 129-215 R185T) above, with T57K counted along it
# Test: PBM; 200 nM protein, PBS
# Conditions: dsDNA, one strand shown
row,Sequence,binding signal
1,CAGGAAGG,"10.3 upbm affinity estimate (log intensity, higher = more binding, comparable within an allelic series)"
2,CAGGCTTC,"10.5 upbm affinity estimate (log intensity, higher = more binding, comparable within an allelic series)"
3,ATGAATGA,"11.9 upbm affinity estimate (log intensity, higher = more binding, comparable within an allelic series)"
4,GCCCCGAC,"10.4 upbm affinity estimate (log intensity, higher = more binding, comparable within an allelic series)"
5,CCCCCCAG,"9.81 upbm affinity estimate (log intensity, higher = more binding, comparable within an allelic series)"

# Molecular target: ALX1 (Homo sapiens, UniProt Q15699 118-204, L144R)
# Sequence (Q15699 118-204 L144R): as the sequence (Q15699 118-204 L144V) above, with V27R counted along it
# Test: PBM; 200 nM protein, PBS
# Conditions: dsDNA, one strand shown
row,Sequence,binding signal
1,CCGGACGG,"6.53 upbm affinity estimate (log intensity, higher = more binding, comparable within an allelic series)"
2,CAGCCTCC,"6.48 upbm affinity estimate (log intensity, higher = more binding, comparable within an allelic series)"
3,CCGAGAGG,"6.33 upbm affinity estimate (log intensity, higher = more binding, comparable within an allelic series)"
